High-throughput results deposited in PubChem BioAssay by National Center for Advancing Translational Sciences (NCATS).
Rab9 promoter act = activates the Rab9 promoter. AID 485297. Huh7 Rab9 promoter-luciferase reporter, luminescence, 24 h. Potency, µM (doses to about 9.22 µM), inactives show at the top dose activation, negative = inhibition, actives largely listed as activators. 2.8% of 320,000 active; also: % of control where 0% means no effect; nearly all actives have a fitted effect of over 60% in size
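Cell-based reporter: Huh7 stable for Rab9 promoter-driven luciferase, plated in reduced-serum medium with 10% FBS at 1500 cells/well, compound-treated 24 h at 37 °C, luminescence read after 10 min reagent.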
KinaseGlo FLuc = blocks Kinase-Glo luciferase, a counter-screen artifact | Potency, µM (highest dose often 38.3 µM), without a hit: top-dose activity change, negative = inhibition, most hits filed as inhibitors | 0.28% of 200,000 active | Kinase-Glo luciferase, ATP luminescence, 8 min; also: % is scaled to controls: 0 for no effect and ±100 for the full control effect; nearly all actives have a fitted effect of over 60% in size
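Compounds were added to a substrate mix at pH 7.2 (50 mM imidazole, 10 uM ATP, within the enzyme's linear range), followed by Kinase-Glo detection reagent; luminescence was measured after 8 minutes at ambient temperature.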
FLuc counter = firefly luciferase modulation, counter-screen for miR-21 project. P08659. purified FLuc, Km substrates, luminescence inhibition. Potency, µM (series often up to 57.5 µM), for the others: at the highest dose activity change, negative = inhibition, hits mostly inhibitors. 6.9% of 360,000 active. AID 588342;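 also: plate controls were vehicle for no effect and reference inhibitor for full effect; nearly all actives have a fitted effect of over 55% in size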
Target sequence (P08659 whole entry, looked up): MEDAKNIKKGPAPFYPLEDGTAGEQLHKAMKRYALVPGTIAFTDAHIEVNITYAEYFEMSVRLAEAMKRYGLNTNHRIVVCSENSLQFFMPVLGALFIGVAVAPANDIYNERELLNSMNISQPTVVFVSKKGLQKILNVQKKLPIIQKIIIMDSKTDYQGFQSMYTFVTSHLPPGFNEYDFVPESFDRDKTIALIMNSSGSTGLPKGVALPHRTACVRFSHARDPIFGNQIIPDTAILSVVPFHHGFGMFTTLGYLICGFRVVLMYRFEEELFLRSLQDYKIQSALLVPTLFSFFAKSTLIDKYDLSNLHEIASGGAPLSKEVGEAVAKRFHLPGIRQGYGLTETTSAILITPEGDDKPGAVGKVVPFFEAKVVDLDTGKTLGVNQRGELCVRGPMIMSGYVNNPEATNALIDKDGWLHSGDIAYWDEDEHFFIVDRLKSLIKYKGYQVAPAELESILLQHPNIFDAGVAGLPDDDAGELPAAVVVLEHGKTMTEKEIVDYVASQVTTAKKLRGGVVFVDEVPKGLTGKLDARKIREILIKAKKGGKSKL
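Purified P. pyralis luciferase (10nM final) with 10uM D-luciferin and 10uM ATP (Km levels) in 50mM Tris acetate pH 7.5, 10mM Mg acetate, 0.01% Tween-20, 0.05% BSA; qHTS 6-point titration, ~60 µM downward; luminescence read.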
NPC1 promoter act = activates the NPC1 promoter | Potency, µM (highest dose often 9.22 µM), for inactives: at the top dose activation, most hits filed as activators | 2.4% of 320,000 active | AID 485313 | Huh7 NPC1 promoter luciferase reporter, 24 h; also: % of control where 0% means no effect; nearly all actives have a fitted effect of over 60% in size
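Luciferase expression driven by the NPC1 promoter was measured in stably transfected Huh7 cells after a 24 h compound incubation, using a luciferase reagent and a luminescence read.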
SMN2 splice up = increases expression of the SMN2 splice variant; HEK293 SMN2-luciferase splicing reporter, luminescence, 30-36 h; Potency, µM (highest dose often 46.1 µM), without a hit: at the highest dose activity change, positive = activation, most hits filed as activators; 2.8% of 210,000 active; also: % of control where 0% means no effect; nearly all actives have a fitted effect of over 55% in size
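qHTS luciferase splicing reporter: luminescence rises when SMN2 exon 7 is included in transfected HEK293 cells. Compound exposure lasted 30-36 h at 37C, with 4.5 mM final sodium butyrate as control, followed by a ONE-Glo read.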
* = called active by the depositor; ? = inconclusive; . = no result given; [ ] = another dose, or the depositor's remark. In the library only some 7.3% were active in any assay of this set; here they are far more common. Calls follow the shape of the dose curve; as a rule, active = well fitted curve in the direction sought with a large enough effect; inconclusive = small, poorly fitted or top-dose-only effect, or another doubt; inactive = no such curve, though single readings can be large; an effect the other way counts as inactive or inconclusive. Potency is read from the fitted curve at half-maximal effect.

SMILES	Rab9 promoter act	KinaseGlo FLuc	FLuc counter	NPC1 promoter act	SMN2 splice up
Cc1ccc(NC(=O)Cn2cc(C(=O)C3CCCCC3)c3ccccc32)cc1	.	.	-9%	.	-5%
O=S(=O)(c1ccccc1)c1nnn2c1nc(NC1CCCCCC1)c1sccc12	.	.	0%	.	.
O=S(=O)(Nc1ccc2nc(-c3ccc(Br)o3)[nH]c2c1)c1ccccc1	2.8µM*	-3%	15µM*	2.8µM*	9%
Nc1[nH]c(N=NC(=O)c2ccc(F)cc2)c2ccccc12	4µM*	?	7.6µM*	?	.
c1ccc(-c2ccc(C3=Nn4c(nnc4-c4cc(-c5ccccc5)n[nH]4)SC3)cc2)cc1	-10%	-6%	4.8µM*	14%	-10%
O=C(c1cc2c(s1)-c1ccccc1OC2)N1CCN(c2ccccc2)CC1	-5%	0%	-12%	5%	0%
Cc1ccc2[nH]c(C(=O)Nc3ccccc3)cc2c1	.	.	2.1µM*	.	.
CCc1nnc(SCc2nc(-c3ccc(OC)c(OC)c3)oc2C)c2cc3sc(C)cc3n12	.	.	-13%	.	.
O=C(O)c1ccccc1OCc1ccccc1Br	-1%	2%	-14%	-1%	10%
CC(C)N1C(=O)S/C(=C\c2ccc(-c3ccc(Cl)c(C(=O)O)c3)o2)C1=O	0.4µM*	.	3µM*	0.5µM*	.
COc1ccccc1CN1CCN(C2CCN(C(=O)Nc3ccccc3)CC2)C(=O)C1=O	.	.	0%	.	.
Cc1cc(C(=O)COc2cccnc2[N+](=O)[O-])c(C)n1-c1ccccc1F	12%	.	6µM*	23%	.
Cc1ccc2nc(-c3cccs3)oc(=O)c2c1	-2%	-7%	9.5µM*	-1%	-1%
COc1ccc(-c2csc(N(CCCN(C)C)C(=O)c3ccccc3F)n2)cc1	-2%	.	1%	-2%	.
Cc1cc2nccc(-c3ccccn3)n2n1	-1%	-3%	-3%	-3%	0%
Cc1ccn2c(Nc3ccc4c(c3)OCCO4)c(-c3ccc(Cl)s3)nc2c1	.	.	6µM*	.	21%
Cc1ccc(NC(=O)CSc2nc3ccc(NC(=O)c4cccs4)cc3s2)c(C)c1	.	.	-18%	.	.
NS(=O)(=O)c1ccc(C(=O)Nc2ccc(-c3nc4cccnc4s3)cc2)cc1	1.4µM*	.	12µM*	1.4µM*	.
CCN(CC)C(=O)Cn1c(=O)cc(C)c2c(C)nn(-c3ccc(C)cc3)c21	.	.	-7%	.	.
C#CCn1cccc(C(=O)Nc2ccc(OC)cc2)c1=O	19%[1.84 µM]	.	19µM*	29%	.
CC1CCN(CCC(=O)Nc2ccc3c(c2)OCCO3)CC1	14%	3%	3%	1%	20%
CC(C)N=C1NN=C(c2ccc(Cl)c(Cl)c2)CS1	0.35µM*	-10%	3.4µM*	1.4µM*	5µM*
Oc1ccc(/C=N/Nc2ccc3ccccc3c2)c(O)c1	1%	-1%	19µM*	9%	7%
CCN1CCc2nc(NC(=O)Cc3ccc4c(c3)OCCO4)sc2C1	-1%	2%	-3%	-1%	-1%
OCCNc1nc(Nc2ccc(Br)cc2)nc2ccccc12	0%	9%	17µM*	-7%	-19%
SMILES	Rab9 promoter act	KinaseGlo FLuc	FLuc counter	NPC1 promoter act	SMN2 splice up
Cc1cc(C)nc(-n2nc(C)c3c2NC(=O)CC3c2cc(F)ccc2F)n1 (centres undefined)	.	.	0%	.	.
CCOC(=O)C1C(C(=O)OC)=C(c2ccc(F)cc2)c2ccc(OC)cc2N1S(=O)(=O)C(F)(F)F (centres undefined)	.	2%[39.9 µM]	.	.	.
O=c1n(-c2ccc(Br)cc2)cnn1-c1ncccc1[N+](=O)[O-]	2µM*	1%	17µM*	?	13µM*
CCCOc1ccccc1C(=O)N1CCCCC1CCN1CCCCC1 (centres undefined)	.	.	0%	.	-6%
CCCCCC(=O)Nc1nc(C)c(-c2csc(Nc3ccc(Cl)cc3)n2)s1	-9%	-1%	?	0%	-24%
Cc1cc(C(F)(F)F)c(C#N)c(N2CCOCC2)n1	-2%	0%	1%	-3%	-10%
COc1cc(/C=C(\C#N)C(=O)NCCc2ccccc2)cc(OC)c1O	-7%	.	-15%	-4%	.
CCOC(=O)c1cc2c(=O)c3cc(C)ccc3oc2nc1C	3.2µM*	.	1.9µM*	2.8µM*	.
c1ccc(NC2=Nc3cccc4cccc2c34)cc1	-2%	-5%	15µM*	1%	-44%
COc1ccccc1N1CCN(C(=O)c2cnn(-c3ccc(F)cc3F)c2C2CCNCC2)CC1	.	.	0%	.	.
Cc1ccc(C)c(Cn2c(=O)n(-c3ccc(F)cc3)c(=O)c3sc4ccccc4c32)c1	.	.	-1%	.	?
COc1ccc(OCc2cc(C(=O)NCCN3CCCc4ccccc43)no2)c(Cl)c1	4%	.	24µM*	24%	.
CN(C)S(=O)(=O)c1cccc(NC(=O)COC(=O)/C=C/c2ccco2)c1	2%	-1%	?	-8%	2%
Cc1ccc(C(=O)ON=C2CCN(c3ccc([N+](=O)[O-])cc3)CC2)cc1	6%	-6%	11µM*	0%	-6%
COc1cc(/C=C/c2ccc(O)cc2)cc(OC)c1	3.2µM*	.	13µM*	?	.
CCN(CC)C(=O)c1c(-c2ccccc2)c(-c2ccccc2)nn(C)c1=O	.	.	-6%	.	-3%
O=C1c2ccccc2C(=O)N1OCc1cccc(Cl)c1	4%	18%	19µM*	0%	-20%
Cn1c(-c2ccccc2)cc(=O)c2ccccc21	0%	-2%	-19%	1%	8%
Cc1cccc(C(=O)N2CCCC(c3nc(-c4ccc(C)o4)no3)C2)c1 (centres undefined)	4µM*	.	?	?	.
COc1cc2c(cc1NC(=O)C(C)Sc1nc3ccccc3n1C)oc1ccccc12 (centres undefined)	-1%	-3%	1%	2%	-27%
CCCC(=O)Oc1c(Sc2ccc(C)cc2)c(C)nn1-c1ccccc1	.	.	?	.	6%
Cc1ccc(N2C(=O)CCSC23C(=O)N(Cc2ccccc2)c2ccccc23)cc1F (centres undefined)	.	.	-15%	.	.
CCOc1ccc2nc(N3CCC(C(=O)N4CCN(c5ncccn5)CC4)CC3)sc2c1	17%	.	12µM*	?	.
CC1CCc2c(sc(NC(=O)c3nc4ncccn4n3)c2C#N)C1 (centres undefined)	4.5µM*	.	7.6µM*	3.2µM*	.
CCNC(=O)NC(=O)C(C)Oc1ccc(Br)cc1Br (centres undefined)	23%	2%	17µM*	10%	?
COc1ccc(-c2cc(C(=O)N3CCCC3)c3ccccc3n2)cc1	?	.	4.3µM*	29%	.
Cc1ccccc1C(=O)Nc1sc2c(c1C(=O)NCc1ccco1)CCC(C(C)(C)C)C2 (centres undefined)	.	.	-3%	.	-2%
Cc1cc(C)n2ncc(/C(N)=N/OC(=O)c3ccccc3F)c2n1	?	.	12µM*	?	.
O=C(NNC(=S)Nc1ccccc1)c1ccc(O)cc1	3.5µM*	.	?	3.5µM*	.
